Source: PubChem BioAssay (NCI)
About 79,000 compounds went through this panel and 15% of them were active in at least one assay; those are over-represented in the sample as a whole. Cut-off read from the data, not from the text of the source: active = growth inhibition above about 70%; inactive = the rest.

Experiments:
[1] = NCI Yeast Anticancer Drug Screen. Data for the rad50 strain (AID 155);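 note: 0% = growth of vehicle-only cultures of the same strain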; details: S. cerevisiae rad50 strain growth inhibition; at 50.0 µM; hits give high values
Outline: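 Relative growth inhibition (compound vs vehicle) was measured in yeast with a defined repair-gene alteration.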

[2] = NCI Yeast Anticancer Drug Screen. Data for the mec2-1 strain (AID 157); details: S. cerevisiae mec2-1 strain, at 50.0 µM, hits give high values
Outline: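 Vehicle-treated cultures served as reference for growth inhibition of compound-exposed mec2-1 yeast.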

[3] = NCI Yeast Anticancer Drug Screen. Data for the sgs1 mgt1 strain (AID 161);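 note: 0% = growth of cultures given vehicle only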; details: S. cerevisiae sgs1 mgt1 strain, at 50.0 µM, hits give high values
Outline: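 Genetically altered yeast, compound exposure, growth inhibition relative to vehicle.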

[4] = NCI Yeast Anticancer Drug Screen. Data for the cln2 rad14 strain (AID 165);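 note: 0% = growth equal to vehicle treated cultures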; details: S. cerevisiae cln2 rad14 strain, at 50.0 µM, hits give high values
Outline: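 Each compound was tested on cln2 rad14 yeast. Inhibition of growth was calculated against vehicle-exposed controls.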

[5] = NCI Yeast Anticancer Drug Screen. Data for the bub3 strain (AID 167); details: S. cerevisiae bub3 mutant strain, at 50.0 µM, hits give high values
Outline: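 Screening used yeast with an engineered genetic alteration affecting cell cycle control. Compound-exposed cultures were compared with vehicle cultures, and reduced growth was taken as inhibition.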

[6] = NCI Yeast Anticancer Drug Screen. Data for the mlh1 rad18 strain (AID 175); details: S. cerevisiae mlh1 rad18 strain growth inhibition; at 50.0 µM; hits give high values
Outline: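 Vehicle-treated cultures served as the reference for growth inhibition in a yeast strain carrying DNA damage repair alterations exposed to each compound.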

Measured: growth inhibition

Cc1ccc(S(=O)(=O)Nc2ccc(O)cc2)cc1
inactive: [1] -11.2% | [2] -15.2% | [3] -15.2% | [4] -27% | [5] -7.6% | [6] -5.4%

CC(C)CSc1nc2ccc(N=Cc3ccccc3O)cc2s1
inactive: [1] -29.4% | [2] -5.5% | [3] -11.3% | [4] -13% | [5] 8.75% | [6] -17.3%

O=C(NC1CCCCC1)Oc1ccc(Cl)cc1Cl
inactive: [1] 4.8% | [2] 23.9% | [3] 28.2% | [4] -8.45% | [5] 35.6% | [6] 31.9%

CNC(=O)/C(=C\c1ccccc1)NC(C)=O
inactive: [1] 9% | [2] -13.6% | [3] 6% | [4] -54.7% | [5] 17.9% | [6] -25.1%

Cn1ccc(=O)n(C)c1=O
inactive: [1] -8.15% | [2] -10.8% | [3] 2% | [4] 5.15% | [5] 5.05% | [6] 2.25%

Nc1cccc(C(F)(F)F)c1[N+](=O)[O-]
inactive: [1] -8.25% | [2] -28% | [3] -22.4% | [4] -23.4% | [5] -25.9% | [6] 18.1%

COCCCN1CC(=O)N2Cc3ccccc3CN2C(=O)C1
inactive: [1] -9.15% | [2] -13% | [3] -15.2% | [4] -3.6% | [5] 2.95% | [6] -4.6%

CC(=O)Nc1ccc(/C=N/NC(N)=S)cc1
inactive: [1] 7.4% | [2] -7.35% | [3] 17% | [4] 12.4% | [5] 3.05% | [6] 13%

C=CCc1cc(N)ccc1O
inactive: [1] 15.9% | [2] 8.9% | [3] 11.8% | [4] 11.8% | [5] 11.7% | [6] 7.9%

CSc1ccc(C)c(/C=N/Nc2ccc([N+](=O)[O-])cc2[N+](=O)[O-])c1
inactive: [1] 7.05% | [2] 26.9% | [3] 18.4% | [4] -13.6% | [5] 0.5% | [6] 3.25%

CC(C)C1OC(c2ccccc2)OCC1(C)C (stereo unspecified)
inactive: [1] -14.8% | [2] -18.2% | [3] -4.15% | [4] -39.2% | [5] -4.15% | [6] 6.35%

Cc1ccc(S(=O)(=O)OC2=C/C(=N\c3onc(C)c3C)c3ccccc3C2=O)cc1
inactive: [1] -41.6% | [2] -19.4% | [3] -27.9% | [4] -5.4% | [5] -15% | [6] -19.3%

COc1ccc(/C=C/[n+]2ccccc2)cc1OC
inactive: [1] -1.45% | [2] 4.85% | [3] 4.05% | [4] -14.2% | [5] 10.7% | [6] -3.85%

COC(=O)/C=C(/C=C1/C(C#N)=C(N)N(c2ccc(Cl)cc2)C1(C)/C(=C/C(=O)OC)C(=O)OC)C(=O)OC (stereo unspecified)
inactive: [1] -3.15% | [2] -11.4% | [3] 2.5% | [4] 6.95% | [5] 21.8% | [6] 10.7%

CCCCCc1c2c(c(CCCCC)c3c1-c1cccc4cccc-3c14)-c1ccc(C)cc1C2
inactive: [1] -29.7% | [2] -9.95% | [3] -30.9% | [4] -18.1% | [5] -0.3% | [6] -19.4%

O=C(c1ccccc1)c1ccc(OCCOc2ccc(C(=O)c3ccccc3)cc2)cc1
inactive: [1] -0.7% | [2] -1.7% | [3] 2.15% | [4] -15.1% | [5] 3.9% | [6] -13.2%

CCCCN(CCCC)CCC(O)c1cc(-c2ccc(C(F)(F)F)cc2)nc(-c2ccc(C(F)(F)F)cc2)c1 (stereo unspecified)
inactive: [1] 24.3% | [2] -4.9% | [3] -37.6% | [4] -8.7% | [5] -55.6% | [6] -41.2%

COc1cc(S(=O)(=O)O)ccc1N=N/C(=N\Nc1ccc(S(=O)(=O)O)cc1OC)C(N)=O
inactive: [1] -42.1% | [2] 5.55% | [3] 8.9% | [4] 18.6% | [5] -1.95% | [6] 7.7%

O=S(=O)(O)c1cc2cc(S(=O)(=O)O)c(O)cc2cc1O
inactive: [1] -20.6% | [2] -7.55% | [3] -1.35% | [4] 3.55% | [5] -0.25% | [6] -7.9%

N#Cc1nc(CCCCCN2C(=O)c3ccccc3C2=O)oc1N
inactive: [1] -8.9% | [2] 9.2% | [3] -23.1% | [4] -4.1% | [5] -28.6% | [6] -68.8%

CSC1(C)CC2C(CC1N1CCCCC1)C2(C)C (stereo unspecified)
inactive: [1] -28.4% | [2] -16.4% | [3] -46.4% | [4] 5.8% | [5] -24% | [6] -35.9%
